Only some compounds are listed: those with a hit (about 2.4% of all), similar ones and a draw of the others.
RTF Ca sens act = cardiac RTF calcium sensitivity activators, primary screen, biochemical, IANBD-TnC fluorescence, EC20 calcium; AID 493008, 2010; 340,000 compounds, 0.24% hits; IANBD-labeled TnC RTF fluorescence at EC20 calcium; 0% EC20 calcium, 100% full calcium; activation, % at 7.2 µM; Troponin I, cardiac muscle (Homo sapiens) + Troponin T, cardiac muscle (Homo sapiens) + …;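 active = activation above the mean over all tested compounds plus 3 SD, cut at about 30% in these data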;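 note: rise in fluorescence read as greater calcium sensitivity of cardiac thin filaments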
TMEM16A act = TMEM16A chloride channel activators or potentiators, primary screen, cell-based, HTS; Anoctamin-1 (Mus musculus), Q8BHY3; HEK293 TMEM16A/YFP-H148Q/I152L, iodide quench fluorescence; hits give low values; B-score at 10 µM; 340,000 compounds, 0.3% hits;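 active = fluorescence-ratio B-score plate-corrected deviation score at least 3 library SD below zero, with starting fluorescence score within 5 deviations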;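 note: channel opened by trigger with iodide after compound preincubation; score built on the fluorescence ratio of max minus min over baseline; more negative score means more quench and so TMEM16A activation or potentiation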
Target sequence (Q8BHY3 whole entry, looked up): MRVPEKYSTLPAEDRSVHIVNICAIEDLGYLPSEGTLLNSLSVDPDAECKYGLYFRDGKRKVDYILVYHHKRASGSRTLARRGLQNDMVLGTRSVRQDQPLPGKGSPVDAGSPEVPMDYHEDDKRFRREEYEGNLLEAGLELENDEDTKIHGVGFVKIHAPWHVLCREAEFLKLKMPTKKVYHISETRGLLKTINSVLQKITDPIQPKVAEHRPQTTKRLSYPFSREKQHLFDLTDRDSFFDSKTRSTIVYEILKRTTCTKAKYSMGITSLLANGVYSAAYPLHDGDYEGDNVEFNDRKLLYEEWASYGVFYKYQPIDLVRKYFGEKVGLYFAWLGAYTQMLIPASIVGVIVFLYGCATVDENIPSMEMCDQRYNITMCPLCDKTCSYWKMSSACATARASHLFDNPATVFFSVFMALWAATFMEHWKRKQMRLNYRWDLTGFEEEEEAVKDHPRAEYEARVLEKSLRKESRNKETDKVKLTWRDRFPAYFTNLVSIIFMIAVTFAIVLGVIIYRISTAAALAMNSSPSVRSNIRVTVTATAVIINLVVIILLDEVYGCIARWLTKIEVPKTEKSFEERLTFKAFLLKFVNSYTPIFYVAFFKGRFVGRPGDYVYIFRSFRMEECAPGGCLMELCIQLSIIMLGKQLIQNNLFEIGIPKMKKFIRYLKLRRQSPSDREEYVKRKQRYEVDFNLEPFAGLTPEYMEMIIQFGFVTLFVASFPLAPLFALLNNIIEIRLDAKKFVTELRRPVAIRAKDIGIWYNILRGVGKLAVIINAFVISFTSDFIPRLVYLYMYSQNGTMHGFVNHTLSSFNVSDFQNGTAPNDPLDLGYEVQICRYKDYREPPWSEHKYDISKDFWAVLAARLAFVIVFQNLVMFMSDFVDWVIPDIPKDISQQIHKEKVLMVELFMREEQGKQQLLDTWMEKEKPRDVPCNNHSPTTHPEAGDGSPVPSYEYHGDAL
ANO1 block = TMEM16A chloride channel inhibitors, primary screen, cell-based, HTS; normalized B-score (activity score, 25-100; higher = stronger inhibition) at 10 µM; Anoctamin-1 (Mus musculus), Q8BHY3; AID 588511, 2011; HEK293 TMEM16A/YFP iodide influx fluorescence, ionomycin; 310,000 compounds, 1.2% hits;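 active = ratio plate-corrected score three or more library SD toward inhibition, starting fluorescence score within five deviations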;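 note: score derived from kinetic fluorescence span divided by baseline fluorescence per well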
Cardiac RTF inh = cardiac RTF calcium sensitivity inhibitors, primary screen, biochemical, IANBD-TnC fluorescence, EC70 calcium. Troponin I, cardiac muscle (Homo sapiens) + Troponin T, cardiac muscle (Homo sapiens) + …. 340,000 compounds, 0.12% hits. inhibition, % at 7.15 µM. IANBD-labeled cardiac RTF, Ca2+ fluorescence;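 active = inhibition above the mean inhibition of all tested compounds plus 3 SD, cut at about 17% in these data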;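 note: assay run at fixed EC70 calcium of 1.6 mM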
CRFR2-BP antag = antagonists of CRF-BP/CRF-R2 complex, primary screen, cell-based, HEK293, calcium dye fluorescence, uHTS. CRF-induced calcium fluorescence. inhibition, % at 11.8 µM. 350,000 compounds, 0.59% hits. AID 588475, 2011;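 active = inhibition of the ligand-induced calcium signal above about 50% at the single tested concentration, limit read from the data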
CRFBP-R2 agonist = agonists of CRF-BP/CRF-R2 complex, primary screen, cell-based, HEK293, calcium dye fluorescence, uHTS; CRF-binding protein / CRF receptor 2 complex (human); calcium dye fluorescence (FLIPR); percent of saturating CRF peptide response; activation, % at 13.2 µM; 350,000 compounds, 0.46% hits; AID 588473, 2011;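 active = activation of at least 50%, plus an integration ratio under a set limit after plate pattern correction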;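 note: plate controls were neutral control wells without compound for no effect and CRF at EC100 for full effect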
TMEM16A reconf = TMEM16A chloride channel inhibitors, confirmation, cell-based, re-confirmation. shares compounds with ANO1 block. HEK293 TMEM16A/YFP-H148Q, iodide quench fluorescence; ionomycin added to raise cell calcium. inhibition, % at 10 µM. 2,300 compounds, 39% hits;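 active = mean duplicate percent inhibition, scaled so buffer wells are 0 and the reference blocker 100, over three buffer SD above buffer mean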
HEK293 Ca mobil = calcium mobilization in TMEM16A/YFP HEK293 cells, confirmation, counter-screen for TMEM16A inhibitor project | shares compounds with ANO1 block | Fluo4 calcium mobilization | calcium response (% of ionomycin), % at 10 µM | 2,300 compounds, 2% hits | AID 652231, 2013;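 active = duplicate-averaged calcium signal over 20% of the ionomycin maximum, relative to buffer baseline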;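 note: each well's signal is peak minus trough fluorescence divided by its pre-addition baseline; 0% = buffer wells and 100% = ionomycin wells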
YFP-HEK293 quench = iodide YFP quench changes in parental YFP-HEK293, counter-screen for TMEM16A inhibitor project, cell-based; shares compounds with ANO1 block; ionomycin; YFP ratio F(max-min)/F0 at 10 µM; 2,300 tested, under 10 active; AID 652233, 2013;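 active = yellow fluorescent protein signal ratio exceeding the buffer control mean by over 5 SD of those controls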;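 note: ratio is mean of duplicate wells from kinetic YFP trace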
ClC-1 rat inh = ClC-1 chloride channel inhibition, selectivity assay for TMEM16A inhibitor project, cell-based, voltage-dependent ClC-1; CHO ClC-1-YFP, iodide influx fluorescence quench; iodide control reads 0, buffer control 100; ratio percent, % at 10 µM; shares compounds with ANO1 block; 2,300 tested, under 10 active;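 active = duplicate-mean ratio percent above the mean of iodide-only control wells, which defines zero, plus 5 of their SD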;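 note: higher percent means stronger block of ClC-1 iodide influx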
* hit, by the source's call; i = inactive; x = no result shown.

SMILES | RTF Ca sens act | TMEM16A act | ANO1 block | Cardiac RTF inh | CRFR2-BP antag | CRFBP-R2 agonist | TMEM16A reconf | HEK293 Ca mobil | YFP-HEK293 quench | ClC-1 rat inh
CCOc1c(Cl)cc(C(=O)Nc2ccccc2C(=O)O)cc1Cl | -1 | i | 100* | -6 | 5 | 8 | 50%* | i | -0.88 | -7
CC(C)=CCN1CCN(Cc2cc(C(C)C)n[nH]2)CC1CCO (configuration not stated) | 9 | i | i | -5 | -9 | -1 | x | x | x | x
C=CCn1c(C)cc(C(=O)CSc2nc3ccccc3c(=O)[nH]2)c1C | 2 | i | i | -20 | -10 | 1 | x | x | x | x
COc1ccc(OC)c(-c2nn(-c3ccccc3)cc2C(=O)NCC(c2cccs2)N2CCOCC2)c1 (configuration not stated) | -11 | i | i | -9 | 16 | 0 | x | x | x | x
CCOC(=O)C(Cc1ccccc1)NC(=O)CCc1nnc2ccc(N3CCCCC3)nn12 (configuration not stated) | 3 | i | i | -10 | 0 | -5 | x | x | x | x
c1ccc(-c2nc(-n3nc4ccccc4n3)nc3ccccc23)cc1 | -1 | i | 100* | 3 | 1 | 0 | i | i | -1 | -6
Cc1nc(-c2ccc(Cl)cc2)sc1C1(C)CC(c2ccc(Cl)cc2)=NO1 (configuration not stated) | 4 | i | 25* | 10 | 4 | 0 | i | i | -0.93 | 0
CCOC(=O)Cc1csc(NC(=O)c2ccncc2)n1 | 0 | i | 100* | -7 | -2 | 4 | 19%* | i | -0.85 | -10
CC(C)c1cc(C(=O)N2CCCC(CCC(=O)N3CCN(c4ccccn4)CC3)C2)no1 (configuration not stated) | -2 | i | 25* | -6 | 10 | -2 | i | i | -1 | -18
CC1(C(=O)OCC(=O)Nc2ccc3ccccc3c2)CC1(Cl)Cl (configuration not stated) | 3 | i | 25* | -5 | -5 | 2 | i | i | -0.81 | -17
CC(=O)CC(=O)Nc1ccc2ccccc2c1 | -1 | i | i | 3 | -6 | 0 | x | x | x | x
COc1cc2c(c(OC)c1OC)C(c1ccc(C)cc1)CC(=O)O2 (configuration not stated) | -4 | i | x | -2 | 12 | -4 | x | x | x | x
O=C(NN1C(=O)NC2(CCCCC2)C1=O)c1ccc(-c2ccc([N+](=O)[O-])cc2)o1 | -3 | i | i | -11 | -13 | -1 | x | x | x | x
CC(C)C(C)(C#N)NC(=O)CSc1ncnc2sc(-c3ccccc3)cc12 (configuration not stated) | 1 | i | 25* | -9 | -7 | 0 | i | i | -1.1 | -4
COc1ccc(/C=N/NC(=O)c2cccnc2)cc1COc1ccc([N+](=O)[O-])c(C)c1 | x | i | 25* | x | -14 | 1 | 22%* | i | -1 | -16
COc1ccc(NC(=O)c2cccc(S(=O)(=O)N3CCc4ccccc43)c2)cn1 | 5 | i | 25* | -5 | 18 | 2 | i | i | -1.1 | -16
CC1CC(OC(=O)C2CCN(S(=O)(=O)c3ccc(F)cc3)CC2)C(=O)O1 (configuration not stated) | 0 | i | x | 0 | -1 | 0 | x | x | x | x
CC(C)OCCCn1c(=NC(=O)c2ccncc2)c(C#N)cc2c(=O)n3ccccc3nc21 | 7 | i | 25* | -13 | 2 | -2 | i | 28%* | -1.1 | -14
CCN(C(=O)CN1CCN(c2ccccc2F)CC1)c1c(N)n(Cc2ccccc2)c(=O)[nH]c1=O | -3 | i | 100* | -3 | 5 | 2 | i | i | -0.96 | -18
CCN1C(=O)CSC1=Nc1cccc(C(=O)O)c1 | 3 | i | i | -14 | 8 | 1 | x | x | x | x
CCOC(=O)Nc1ccc2c(c1)nc(CN1CCCCC1)n2C | 4 | i | i | -6 | x | x | x | x | x | x
O=C(O)c1ccccc1C=NNc1ccccn1 | -6 | i | x | 2 | 3 | -1 | x | x | x | x
O=C(Nc1nc(-c2ccc(-c3ccccc3)cc2)cs1)C1CCCO1 (configuration not stated) | 12 | i | 100* | 7 | -10 | 3 | i | i | -0.9 | -21
O=C1/C(=C\c2ccco2)SC(=S)N1c1ccccc1 | -1 | i | i | -6 | 9 | -2 | x | x | x | x
CN(C)CCN(Cc1ccccc1)c1ccnc(N(C)C)c1C#N | -1 | i | i | 2 | -18 | 1 | x | x | x | x
SMILES | RTF Ca sens act | TMEM16A act | ANO1 block | Cardiac RTF inh | CRFR2-BP antag | CRFBP-R2 agonist | TMEM16A reconf | HEK293 Ca mobil | YFP-HEK293 quench | ClC-1 rat inh
O=C(Nc1ccc2c(c1)OCCO2)C1CCC1 | -4 | i | 100* | 4 | 2 | 0 | i | i | -0.99 | 4
O=C(Nc1ccccc1)c1ccc(CN2CCc3ccccc3C2)cc1 | -3 | i | i | -1 | 2 | 1 | x | x | x | x
CC[n+]1c(/C=C2/C=C(C)CC(C)(C)C2)sc2ccc(OC)cc21 | 3 | i | 25* | 8 | 24 | -3 | 56%* | i | -0.89 | -26
Cc1ccc(S(=O)(=O)N/N=C/c2ccccc2O)cc1 | 3 | x | i | -11 | 4 | -1 | x | x | x | x
Cc1cc(N2CCC(C)CC2)nc(NCc2ccccc2)n1 | -8 | i | 100* | 6 | -74 | 4 | i | i | -1.3 | -20
CN1C(=O)Cc2cc(S(=O)(=O)NCc3cccs3)ccc21 | -1 | i | i | -11 | 1 | -1 | x | x | x | x
COc1ccc(C2C(C#N)=C(N)Oc3cc(O)ccc32)cc1OC (configuration not stated) | 2 | i | i | -6 | -11 | 3 | x | x | x | x
COc1ccccc1C1CCN(C(=O)c2ccccc2)CC1 | -6 | i | i | -4 | 38 | -7 | x | x | x | x

Bioassay records deposited in PubChem BioAssay by several laboratories.
